Results as given in PubChem BioAssay (EPA / NIEHS).
Values joined by “and” are separate entries in the source; they are usually repeats but may differ in a detail not shown here. Identical values can stand only once. A structure can be active in one record and inactive in another. Active and inactive are the calls of the source. How the source made its calls: active means hit-call score of the fitted dose curve at least 0.9, where 1 is the maximum; inactive means score below 0.9.

Assays:
[1] = BSK_CASM3C_SRB: Viability Assessment in the BioMAP Diversity Plus: CASM3C Assay (AID 2283050); conditions: primary human coronary artery smooth muscle cells;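 further: total protein by SRB staining as cytotoxicity measure in parallel cultures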
[2] = read-out: Thrombomodulin, THBD (gene 7056); assay: BSK_CASM3C_Thrombomodulin: BioMAP Diversity Plus: CASM3C Assay for Thrombomodulin Biomarker Activity (AID 2283051); conditions: primary human coronary artery smooth muscle cells; actives raise or lower the signal;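 further: thrombomodulin protein level measured by ELISA 24 h after dosing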
[3] = read-out: Tissue Factor, F3 (gene 2152); assay: BSK_CASM3C_TissueFactor: BioMAP Diversity Plus: CASM3C Assay for Tissue Factor Biomarker Activity (AID 2283052); conditions: primary human coronary artery smooth muscle cells; actives raise or lower the signal;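 further: cell surface tissue factor protein level read by ELISA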
[4] = read-out: Interferon-gamma inducible Protein 10 (IP10), CXCL10 (gene 3627); assay: BSK_hDFCGF_IP10: BioMAP Diversity Plus: hDFCGF Assay for Interferon-gamma inducible Protein 10 (IP10) Biomarker Activity (AID 2283053); conditions: primary human foreskin fibroblasts; actives raise or lower the signal
In short: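 Human foreskin fibroblast primary cells (hDFCGF system) were dosed with chemical and assayed at 24 h; IP-10 measured by ELISA. Activity fitted bidirectionally relative to DMSO negative control as baseline.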

[5] = read-out: Urokinase-type plasminogen activator receptor (uPAR), PLAUR (gene 5329); assay: BSK_CASM3C_uPAR: BioMAP Diversity Plus: CASM3C Assay for Urokinase-type plasminogen activator receptor (uPAR) Biomarker Activity (AID 2283054); conditions: primary human coronary artery smooth muscle cells; actives raise or lower the signal;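 further: cell-surface uPAR protein level quantified by ELISA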
[6] = read-out: Vascular cell adhesion molecule 1 (VCAM1), VCAM1 (gene 7412); assay: BSK_CASM3C_VCAM1: BioMAP Diversity Plus: CASM3C Assay for Vascular cell adhesion molecule 1 (VCAM1) Biomarker Activity (AID 2283055); conditions: primary human coronary artery smooth muscle cells; actives raise or lower the signal;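 further: VCAM-1 protein level quantified by ELISA on the cells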
[7] = read-out: Collagen III, COL3A1 (gene 1281); assay: BSK_hDFCGF_CollagenIII: BioMAP Diversity Plus: hDFCGF Assay for Collagen III Biomarker Activity (AID 2283056); conditions: primary human foreskin fibroblasts; actives raise or lower the signal
In short: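 Cells: human foreskin fibroblasts, primary. Dosing followed by 24 h incubation, then ELISA for collagen III. Both increases and decreases scored relative to DMSO.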

[8] = read-out: Interleukin-8 (IL8), CXCL8 (gene 3576); assay: BSK_hDFCGF_IL8: BioMAP Diversity Plus: hDFCGF Assay for Interleukin-8 (IL8) Biomarker Activity (AID 2283058); conditions: primary human foreskin fibroblasts; actives raise or lower the signal
In short: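 IL-8 levels from compound-treated primary human fibroblasts were read by ELISA at 24 h, with DMSO serving as baseline for bidirectional fitting.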

[9] = BSK_hDFCGF_Proliferation: Cell Proliferation Assessment in the BioMAP Diversity Plus: hDFCGF Assay (AID 2283059); conditions: primary human foreskin fibroblasts;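 further: curves fitted for both rise and fall of signal versus DMSO baseline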
In short: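 This proliferation readout used SRB total-protein staining of human foreskin fibroblasts […], normalized to DMSO with bidirectional curve fitting.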

[10] = read-out: Epidermal growth factor receptor (EGFR), EGFR (gene 1956); assay: BSK_hDFCGF_EGFR: BioMAP Diversity Plus: hDFCGF Assay for Epidermal growth factor receptor (EGFR) Biomarker Activity (AID 2283057); conditions: primary human foreskin fibroblasts; actives raise or lower the signal
In short: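 Primary human foreskin fibroblasts were exposed to compound for 24 h, after which cell-surface EGFR was quantified by ELISA. Activity was fitted bidirectionally against the DMSO negative control as baseline.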

Measured: AC50

COc1ccc(C(=O)/C(Br)=C\C(=O)O)cc1
inactive: [2] | [7] | [8]
active: [1] 23.8 µM and 28.8 µM | [3] 4.22 µM and 11.4 µM | [4] 33.1 µM and 32.6 µM | [5] 13.4 µM and 30.6 µM | [6] 12 µM and 20 µM | [7] 13.6 µM | [8] 38.9 µM | [9] 29.4 µM and 20 µM

CC(C)c1cccc(C(C)C)c1N
inactive: [1] | [2] | [3] | [4] | [5] | [6] | [7] | [10] | [8] | [9]

Cc1ccc([N+](=O)[O-])cc1N
inactive: [1] | [2] | [3] | [4] | [5] | [6] | [7] | [10] | [8] | [9]

CC=C(C)C=CC=C(C)C
active: [3] 3.97 µM | [6] 16.8 µM | [9] 15.7 µM
inactive: [1] | [2] | [4] | [5] | [7] | [8]

CC=C(C)C(C)=O
active: [2] 3.97 µM | [7] 3.97 µM | [9] 20 µM
inactive: [1] | [3] | [4] | [5] | [6] | [10] | [8]

CCC1(C)C(=O)N(Cl)C(=O)N1Cl (centres undefined)
inactive: [1] | [2] | [3] | [4] | [5] | [6] | [7] | [10] | [8] | [9]

CCCCCCCCCCCC(C)=O
inactive: [2] | [4] | [6] | [7] | [10] | [8]
active: [1] 20 µM | [3] 0.82 µM | [5] 20 µM | [9] 24.6 µM

CCCCCCCCCCCC(=O)N(C)CC(=O)O
inactive: [1] | [2] | [3] | [4] | [5] | [6] | [10] | [8] | [9]
active: [7] 8.61 µM and 24.7 µM

CCCCCC1=CCCC1=O
inactive: [1] | [2] | [3] | [4] | [5] | [6] | [7] | [8] | [9]

C[N+](C)(C)CCCNS(=O)(=O)C(F)(F)C(F)(F)C(F)(F)C(F)(F)C(F)(F)C(F)(F)C(F)(F)C(F)(F)F
active: [2] 30 µM | [4] 48.5 µM and 48.9 µM | [7] 11.4 µM and 5.3 µM | [8] 49.3 µM and 45.2 µM | [9] 1.44 µM and 220 nM
inactive: [1] | [2] | [3] | [5] | [6]

O=C1CCCCCCCCCCCN1
inactive: [1] | [2] | [3] | [4] | [5] | [6] | [7] | [10] | [8] | [9]

O=C1CCCCCCCCCCC1
inactive: [1] | [2] | [3] | [4] | [5] | [6] | [7] | [10] | [8] | [9]

CCN1CN(CC)CN(CC)C1
inactive: [1] | [2] | [3] | [4] | [5] | [6] | [7] | [8] | [9]

Cc1c(O)cccc1O
inactive: [1] | [2] | [3] | [4] | [5] | [6] | [7] | [10] | [8] | [9]

C=CCCCCCCCCC=O
inactive: [1] | [2] | [3] | [4] | [5] | [6] | [7] | [10] | [8] | [9]

CCOC(=O)C1=NN(c2ccc(Cl)cc2Cl)C(C)(C(=O)OCC)C1 (centres undefined)
active: [7] 20 µM
inactive: [1] | [2] | [3] | [4] | [5] | [6] | [8] | [9]

CC(C)CCCCCOC(=O)CS
inactive: [1] | [2] | [3] | [4] | [5] | [6] | [7] | [10] | [8] | [9]

Nc1cccc(N)n1
inactive: [1] | [2] | [3] | [4] | [5] | [6] | [7] | [10] | [8] | [9]

Oc1ccc(/C=C/c2cc(O)cc(O)c2)cc1
active: [3] 7.96 µM | [9] 17.5 µM
inactive: [1] | [2] | [4] | [5] | [6] | [7] | [10] | [8]

Oc1c(Cl)cc(Cl)c(Cl)c1Cl
inactive: [1] | [2] | [3] | [5] | [10] | [8]
active: [4] 31.1 µM | [6] 3.97 µM | [7] 10.4 µM | [9] 27.7 µM

Oc1ccccc1Cc1ccccc1O
active: [6] 0.239 µM | [9] 28.1 µM and 27 µM
inactive: [1] | [2] | [3] | [4] | [5] | [6] | [7] | [8]

Nc1nc(N)nc(-c2ccccc2)n1
inactive: [1] | [2] | [3] | [4] | [5] | [6] | [7] | [10] | [8] | [9]
active: [3] 0.0609 µM | [6] 0.268 µM

CC/C=C\C/C=C\C/C=C\CCCCCCCC(=O)OC
inactive: [10]
active: [1] 15.2 µM | [2] 36.2 µM | [3] 13.9 µM | [4] 10.7 µM | [5] 29.7 µM | [6] 14.8 µM | [7] 5.53 µM | [8] 20 µM | [9] 1.68 µM

CCOC(=O)C1=NOC(c2ccccc2)(c2ccccc2)C1
active: [6] 20 µM
inactive: [1] | [2] | [3] | [4] | [5] | [7] | [10] | [8] | [9]

O=C(O)C(F)(F)C(F)(F)C(F)(F)C(F)(F)C(=O)O
inactive: [1] | [2] | [3] | [4] | [5] | [6] | [7] | [10] | [8] | [9]

c1ccc2sc(SSN3CCOCC3)nc2c1
inactive: [2] | [4] | [7] | [8]
active: [1] 20 µM | [3] 10.6 µM | [5] 6.71 µM | [6] 4.44 µM | [10] 7.7 µM | [9] 1.41 µM

COc1ccc(C(=O)c2ccccc2)c(O)c1
inactive: [1] | [2] | [4] | [5] | [6] | [7] | [10] | [8] | [9]
active: [3] 20 µM

CC(C)[N+](C)(CCOC(=O)C1c2ccccc2Oc2ccccc21)C(C)C
inactive: [1] | [2] | [3] | [4] | [5] | [6] | [7] | [10] | [8]
active: [9] 0.471 µM
